# Targets with a hit are over-represented here; the source holds about 8,800 in all. About 0.5% of all pairs of compound and target were hits. Unmarked numbers belong to inactive results.
# Tests used:
# Experiment in all cases: log2 fold change, soluble protein after heating vs DMSO (PISA); higher = thermal stabilisation; K562 lysate, 10 uM; active = over 0.2 and 3.5 SD of the protein, either way, in both replicates (recomputed)
# nilotinib = compound: Cc1cn(-c2cc(NC(=O)c3ccc(C)c(Nc4nccc(-c5cccnc5)n4)c3)cc(C(F)(F)F)c2)cn1 [nilotinib]
# Method in brief: (§1)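 Values give the log-two fold change in thermal stability against solvent controls, from duplicates. Crude K562 extract at 1 mg/mL protein, made by dounce homogenisation in PBS pH 7.4 with 1 mM MgCl2, was treated with 10 μM compound for 30 min. After 3 min heating across 48°C-58°C, aliquots were pooled, adjusted to 0.5% NP-40 at 4°C and centrifuged at 21,000xg for 90 min. The supernatant was measured by TMTpro 16plex LC-MS/MS with channel sums equalised.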
# [1] = compound: Cc1nc(Nc2n[nH]c3c2CN(C(=O)N[C@H](CN(C)C)c2ccccc2)C3(C)C)c2sccc2n1
# Method in brief: as §1
# dasatinib = compound: Cc1nc(Nc2ncc(C(=O)Nc3c(C)cccc3Cl)s2)cc(N2CCN(CCO)CC2)n1 [dasatinib]
# Method in brief: as §1
# [2] = compound: Cc1ncc(-c2ccnc(Nc3ccc(S(C)(=O)=O)cc3)n2)n1C(C)C
# Method in brief: as §1
# [3] = compound: Cn1cc(-c2ccc3c(c2)CCN3C(=O)Cc2cccc(C(F)(F)F)c2)c2c(N)ncnc21
# Method in brief: as §1
# quisinostat = compound: Cn1cc(CNCC2CCN(c3ncc(C(=O)NO)cn3)CC2)c2ccccc21 [quisinostat]
# Method in brief: as §1
# tipifarnib = compound: Cn1cncc1[C@@](N)(c1ccc(Cl)cc1)c1ccc2c(c1)c(-c1cccc(Cl)c1)cc(=O)n2C [tipifarnib]
# Method in brief: as §1
# [4] = compound: NC(=O)Nc1cc(-c2cccc(F)c2)sc1C(=O)N[C@H]1CCCNC1
# Method in brief: as §1
# [5] = compound: NC(=O)c1cnc(N[C@@H]2CCCC[C@@H]2N)nc1Nc1cccc(-n2nccn2)c1
# Method in brief: as §1
# [6] = compound: NC1(c2ccc(-c3nc4ccn5c(=O)[nH]nc5c4cc3-c3ccccc3)cc2)CCC1
# Method in brief: as §1
# [7] = compound: NCC(=O)Nc1ccc(-n2nc(C(F)(F)F)cc2-c2ccc3c(ccc4ccccc43)c2)cc1
# Method in brief: as §1
# vorinostat = compound: O=C(CCCCCCC(=O)Nc1ccccc1)NO [vorinostat]
# Method in brief: as §1
# silmitasertib = compound: O=C(O)c1ccc2c(c1)nc(Nc1cccc(Cl)c1)c1ccncc12 [silmitasertib]
# Method in brief: as §1
# [8] = compound: O=C1NC(=O)C(c2cnc3ccccn23)=C1c1cn2c3c(cc(F)cc13)CN(C(=O)N1CCCCC1)CC2
# Method in brief: as §1
# entospletinib = compound: c1cn2cc(-c3ccc4cn[nH]c4c3)nc(Nc3ccc(N4CCOCC4)cc3)c2n1 [entospletinib]
# Method in brief: as §1
# Sequence of UniProt P00352 (P00352 whole entry, looked up): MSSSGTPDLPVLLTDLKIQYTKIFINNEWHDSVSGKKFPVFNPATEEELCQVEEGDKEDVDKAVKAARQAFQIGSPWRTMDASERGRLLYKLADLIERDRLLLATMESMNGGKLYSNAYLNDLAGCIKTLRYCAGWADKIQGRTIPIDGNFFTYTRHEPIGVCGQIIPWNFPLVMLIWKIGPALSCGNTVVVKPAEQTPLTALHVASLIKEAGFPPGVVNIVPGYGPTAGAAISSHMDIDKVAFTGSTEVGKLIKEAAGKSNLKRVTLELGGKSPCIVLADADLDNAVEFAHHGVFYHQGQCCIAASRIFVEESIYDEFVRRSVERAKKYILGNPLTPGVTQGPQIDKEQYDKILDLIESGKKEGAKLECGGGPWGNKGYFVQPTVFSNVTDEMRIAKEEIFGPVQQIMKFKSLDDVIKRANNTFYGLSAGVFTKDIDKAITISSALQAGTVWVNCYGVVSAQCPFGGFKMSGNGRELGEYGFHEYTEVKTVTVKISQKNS
# Sequence of UniProt Q96BM9 (Q96BM9 whole entry, looked up): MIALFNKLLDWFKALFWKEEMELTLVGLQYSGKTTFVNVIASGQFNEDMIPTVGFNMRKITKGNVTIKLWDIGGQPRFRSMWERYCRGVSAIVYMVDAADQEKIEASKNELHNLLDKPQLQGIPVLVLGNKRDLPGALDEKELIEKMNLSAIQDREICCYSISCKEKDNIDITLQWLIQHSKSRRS
# Sequence of UniProt Q8NB46 (Q8NB46 whole entry, looked up): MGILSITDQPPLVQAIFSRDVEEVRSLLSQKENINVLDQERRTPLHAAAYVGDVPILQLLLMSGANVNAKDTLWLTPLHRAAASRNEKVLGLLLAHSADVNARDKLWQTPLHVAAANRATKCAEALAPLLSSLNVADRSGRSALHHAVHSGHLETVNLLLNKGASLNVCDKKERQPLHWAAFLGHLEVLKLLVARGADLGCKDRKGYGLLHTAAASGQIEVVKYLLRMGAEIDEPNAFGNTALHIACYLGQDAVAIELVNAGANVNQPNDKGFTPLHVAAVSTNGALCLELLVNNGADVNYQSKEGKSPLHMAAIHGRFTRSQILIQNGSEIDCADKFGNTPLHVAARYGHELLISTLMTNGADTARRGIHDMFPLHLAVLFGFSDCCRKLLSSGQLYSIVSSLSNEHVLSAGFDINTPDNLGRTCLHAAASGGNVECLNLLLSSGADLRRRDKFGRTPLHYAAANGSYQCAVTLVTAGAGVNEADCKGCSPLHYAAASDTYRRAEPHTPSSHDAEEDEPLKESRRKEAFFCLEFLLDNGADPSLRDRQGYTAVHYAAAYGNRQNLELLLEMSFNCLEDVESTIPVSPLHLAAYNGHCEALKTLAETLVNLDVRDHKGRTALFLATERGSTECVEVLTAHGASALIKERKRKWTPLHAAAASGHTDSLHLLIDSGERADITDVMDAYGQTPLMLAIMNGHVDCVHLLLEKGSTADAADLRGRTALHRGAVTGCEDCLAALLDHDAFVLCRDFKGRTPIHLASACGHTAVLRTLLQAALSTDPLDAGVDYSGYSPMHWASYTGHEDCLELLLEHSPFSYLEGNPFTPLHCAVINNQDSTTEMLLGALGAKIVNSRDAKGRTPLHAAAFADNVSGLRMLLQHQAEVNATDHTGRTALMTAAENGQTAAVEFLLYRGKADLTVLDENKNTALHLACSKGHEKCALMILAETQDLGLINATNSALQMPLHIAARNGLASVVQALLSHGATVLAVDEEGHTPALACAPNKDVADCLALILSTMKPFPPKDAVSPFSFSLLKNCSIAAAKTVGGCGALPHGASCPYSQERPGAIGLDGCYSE
# Sequence of UniProt Q9NQW6 (Q9NQW6 whole entry, looked up): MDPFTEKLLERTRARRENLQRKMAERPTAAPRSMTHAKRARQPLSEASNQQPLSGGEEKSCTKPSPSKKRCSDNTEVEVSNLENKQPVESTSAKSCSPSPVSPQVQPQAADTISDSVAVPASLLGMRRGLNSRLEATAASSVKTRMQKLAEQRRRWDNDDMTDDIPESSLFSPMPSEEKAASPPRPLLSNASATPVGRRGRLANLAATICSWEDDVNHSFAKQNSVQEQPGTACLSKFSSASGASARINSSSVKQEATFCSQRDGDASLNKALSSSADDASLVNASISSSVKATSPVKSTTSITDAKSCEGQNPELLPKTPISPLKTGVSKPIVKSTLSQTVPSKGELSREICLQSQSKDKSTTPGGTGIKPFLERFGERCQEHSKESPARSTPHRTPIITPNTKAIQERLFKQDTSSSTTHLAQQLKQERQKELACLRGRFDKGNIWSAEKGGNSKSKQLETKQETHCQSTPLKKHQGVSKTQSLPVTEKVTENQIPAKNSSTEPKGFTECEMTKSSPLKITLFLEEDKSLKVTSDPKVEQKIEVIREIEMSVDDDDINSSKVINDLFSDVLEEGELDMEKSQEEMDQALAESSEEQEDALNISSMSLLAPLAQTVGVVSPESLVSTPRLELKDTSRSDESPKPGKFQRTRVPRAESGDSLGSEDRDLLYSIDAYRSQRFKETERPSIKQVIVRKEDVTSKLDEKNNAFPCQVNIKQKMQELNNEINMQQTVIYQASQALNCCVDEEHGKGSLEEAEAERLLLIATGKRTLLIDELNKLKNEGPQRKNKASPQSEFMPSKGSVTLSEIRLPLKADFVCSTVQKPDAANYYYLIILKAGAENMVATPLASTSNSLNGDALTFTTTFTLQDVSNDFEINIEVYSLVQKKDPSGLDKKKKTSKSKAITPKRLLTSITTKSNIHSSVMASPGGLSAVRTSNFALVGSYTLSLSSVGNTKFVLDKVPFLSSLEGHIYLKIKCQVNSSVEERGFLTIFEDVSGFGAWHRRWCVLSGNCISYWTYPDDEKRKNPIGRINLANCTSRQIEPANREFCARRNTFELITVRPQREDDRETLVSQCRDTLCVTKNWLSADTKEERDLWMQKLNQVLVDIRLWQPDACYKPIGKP
# Sequence of UniProt Q562R1 (Q562R1 whole entry, looked up): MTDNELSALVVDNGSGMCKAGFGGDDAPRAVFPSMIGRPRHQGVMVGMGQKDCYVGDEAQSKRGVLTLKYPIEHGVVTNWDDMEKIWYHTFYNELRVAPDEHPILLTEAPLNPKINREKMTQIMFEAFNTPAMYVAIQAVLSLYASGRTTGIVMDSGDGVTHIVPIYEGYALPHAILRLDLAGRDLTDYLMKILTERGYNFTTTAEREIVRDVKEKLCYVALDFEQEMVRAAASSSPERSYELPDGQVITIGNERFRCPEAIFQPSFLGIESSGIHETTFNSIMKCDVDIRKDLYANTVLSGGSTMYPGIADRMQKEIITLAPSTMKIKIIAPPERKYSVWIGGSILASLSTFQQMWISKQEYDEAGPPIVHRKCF
# Sequence of UniProt Q9NXU5 (Q9NXU5 whole entry, looked up): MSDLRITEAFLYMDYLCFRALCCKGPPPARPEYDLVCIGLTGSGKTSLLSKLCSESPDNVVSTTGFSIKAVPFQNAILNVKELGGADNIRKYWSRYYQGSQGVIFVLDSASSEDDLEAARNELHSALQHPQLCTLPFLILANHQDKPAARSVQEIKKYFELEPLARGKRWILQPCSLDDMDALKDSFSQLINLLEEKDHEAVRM
# Sequence of UniProt Q8NFV4 (Q8NFV4 whole entry, looked up): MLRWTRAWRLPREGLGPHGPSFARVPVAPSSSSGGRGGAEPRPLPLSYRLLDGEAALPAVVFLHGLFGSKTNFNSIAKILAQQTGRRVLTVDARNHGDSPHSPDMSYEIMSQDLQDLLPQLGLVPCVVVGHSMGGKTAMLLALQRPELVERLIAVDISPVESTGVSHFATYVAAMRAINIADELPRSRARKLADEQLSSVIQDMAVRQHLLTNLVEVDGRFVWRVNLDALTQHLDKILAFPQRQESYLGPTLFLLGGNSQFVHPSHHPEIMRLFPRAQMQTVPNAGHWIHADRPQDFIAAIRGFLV
# Sequence of UniProt Q9UG63 (Q9UG63 whole entry, looked up): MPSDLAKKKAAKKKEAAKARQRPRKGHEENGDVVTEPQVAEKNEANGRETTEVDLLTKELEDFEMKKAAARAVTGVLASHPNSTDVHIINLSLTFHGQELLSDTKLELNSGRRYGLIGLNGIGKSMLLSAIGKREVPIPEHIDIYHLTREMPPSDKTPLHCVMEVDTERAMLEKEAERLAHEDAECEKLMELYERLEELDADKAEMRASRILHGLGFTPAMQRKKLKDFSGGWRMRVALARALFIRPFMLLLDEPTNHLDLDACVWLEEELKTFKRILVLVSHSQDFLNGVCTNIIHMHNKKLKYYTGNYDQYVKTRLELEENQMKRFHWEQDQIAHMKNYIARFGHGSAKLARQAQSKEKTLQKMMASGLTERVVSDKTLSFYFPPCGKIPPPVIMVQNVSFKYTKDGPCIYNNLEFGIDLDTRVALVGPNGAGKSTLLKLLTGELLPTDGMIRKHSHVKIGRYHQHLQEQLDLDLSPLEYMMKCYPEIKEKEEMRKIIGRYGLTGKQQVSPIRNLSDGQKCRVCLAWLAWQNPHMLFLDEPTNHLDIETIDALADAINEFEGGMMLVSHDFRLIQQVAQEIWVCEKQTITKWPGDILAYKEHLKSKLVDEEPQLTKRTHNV
# Sequence of UniProt P39687 (P39687 whole entry, looked up): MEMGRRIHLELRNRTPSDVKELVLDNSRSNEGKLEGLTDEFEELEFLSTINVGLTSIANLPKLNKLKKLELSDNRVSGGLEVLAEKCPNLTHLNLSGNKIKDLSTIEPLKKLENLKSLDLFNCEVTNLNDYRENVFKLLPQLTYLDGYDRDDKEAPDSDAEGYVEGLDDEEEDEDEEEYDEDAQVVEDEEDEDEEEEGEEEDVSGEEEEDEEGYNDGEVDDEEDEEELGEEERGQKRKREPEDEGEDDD
# Sequence of UniProt Q9NRW3 (Q9NRW3 whole entry, looked up): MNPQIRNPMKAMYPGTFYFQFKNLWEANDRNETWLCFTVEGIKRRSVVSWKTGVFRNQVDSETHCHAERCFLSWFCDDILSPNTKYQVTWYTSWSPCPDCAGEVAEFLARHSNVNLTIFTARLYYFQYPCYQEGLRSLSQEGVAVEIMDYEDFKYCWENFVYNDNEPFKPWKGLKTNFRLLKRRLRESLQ
Target,log2 fold change (nilotinib),log2 fold change [1],log2 fold change (dasatinib),log2 fold change [2],log2 fold change [3],log2 fold change (quisinostat),log2 fold change (tipifarnib),log2 fold change [4],log2 fold change [5],log2 fold change [6],log2 fold change [7],log2 fold change (vorinostat),log2 fold change (silmitasertib),log2 fold change [8],log2 fold change (entospletinib)
ABHD11 (UniProt Q8NFV4),-0.001,-0.021,-0.005,-0.044,0.079,0.081,0.042,-0.016,0.04,-0.003,-0.001,0.195,0.324 (active),0.003,0.05
ACSL4 (UniProt O60488),-0.011,0.008,0.004,0.018,0.02,-0.018,-0.051,0.029,-0.032,-0.074,0.137,-0.321 (active),0.066,-0.002,0.014
ANXA1 (UniProt P04083),-0.01,-0.009,-0.009,-0.006,-0.006,0.034,0.026,-0.015,0.003,0.009,-0.013,-0.255 (active),-0.007,-0.031,0.011
ABCF2 isoform 2 (UniProt Q9UG63),0.001,-0.001,-0.036,-0.024,0.005,-0.022,0.002,0.042,-0.002,-0.023,0.103,-0.326 (active),0.054,0.016,-0.028
APOB (UniProt P04114),-0.002,0.022,-0.096,-0.017,-0.038,-0.092,0.033,0.013,-0.035,0.008,0.063,0.154,0.007,-0.012,0.05
ANP32A (UniProt P39687),-0.003,0.03,0.125,-0.011,-0.039,-0.006,0.002,-0.097,0.012,-0.359 (active),-0.005,0.08,0.063,-0.027,0.026
ARL15 (UniProt Q9NXU5),-0.008,0.021,-0.063,-0.046,0.036,0.024,0.031,-0.034,0.021,0.022,0.007,-0.109,0.016,-0.029,0.014
ARL8A (UniProt Q96BM9),0.003,0.049,0.037,0.091,-0.049,0.17,-0.203,0.153,0.247,-0.054,0.192,0.234,-0.024,-0.03,0.002
AGPS (UniProt O00116),-0.014,-0.021,-0.033,0.05,0.008,0.064,-0.015,0.014,0.004,0.003,-0.015,0.365 (active),-0.007,-0.007,-0.005
ABHD16A (UniProt O95870),-0.015,0.02,0.009,0.027,-0.051,0.143,-0.012,-0.014,-0.003,-0.054,0.007,0.906 (active),-0.1,-0.056,-0.01
ANKRD52 (UniProt Q8NB46),0.041,0.003,-0.048,-0.026,-0.045,-0.037,-0.017,0.005,-0.056,-0.028,-0.043,-0.491 (active),0.063,-0.023,-0.057
ALDH1A1 (UniProt P00352),0.036,-0.019,0.306 (active),-0.012,-0.04,0.015,0.019,0.014,-0.011,0.034,-0.038,0.116,-0.011,-0.018,0.02
ACTBL2 (UniProt Q562R1),0.32,-0.036,-0.075,0.139,-0.067,0.184,0.087,-0.03,-0.008,0.006,-0.116,-0.154,0.039,0.019,-0.083
ANLN (UniProt Q9NQW6),-0.023,0.047,-0.009,-0.018,0.04,-0.072,-0.041,0.006,-0.013,0.015,0.018,-0.656 (active),-0.011,-0.009,0
AMDHD2 isoform 3 (UniProt Q9Y303),0.011,-0.076,-0.043,-0.027,0.026,0.035,0.01,-0.011,-0.022,0.002,0.038,0.088,-0.004,-0.002,0.056
ACBD6 (UniProt Q9BR61),-0.032,0.007,0.04,0.012,0.013,-0.017,0.013,-0.014,0.06,-0.04,-0.009,-0.298 (active),0.003,0.028,-0.028
APOBEC3C (UniProt Q9NRW3),0.082,-0.014,-0.005,0,0.042,-0.144,-0.024,-0.067,-0.001,0.028,0.055,-0.278 (active),0.043,-0.066,-0.007
AIFM2 (UniProt Q9BRQ8),0.057,-0.006,-0.072,-0.03,0.024,-0.105,0.411 (active),-0.028,-0.054,0,-0.014,-0.261,-0.015,0.188,0.003
ACLY (UniProt P53396),-0.005,-0.016,-0.026,-0.005,0.021,0.002,0.016,-0.004,0.018,0.014,-0.008,-0.029,0.012,-0.018,0.014
ACADS (UniProt P16219),0.278 (active),-0.04,-0.002,-0.025,0.033,-0.009,-0.018,0.032,0.01,0.017,-0.005,0.217,-0.089,0.017,-0.021

# — the supplement of paper PMC10849652
